High-throughput results: PubChem BioAssay, National Center for Advancing Translational Sciences (NCATS)
nsP2pro primary – blocks chikungunya virus nsP2 protease peptide cleavage; Q8JUX6; actives 1.1% (n = 31,000); AID 1964107; Potency, µM (top dose mostly 24.9 µM), most hits filed as inhibitors; FRET peptide cleavage, nsP2pro, fluorescence 1 h; note: nearly all actives have a fitted effect of over 60% in size
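FRET cleavage of 2.5 uM peptide 2 by 150 nM CHIKV protease domain at pH 8.0 (Tris, Tween 20). Compounds at 7 concentrations (up to 25 uM) preincubated 15 min. Fluorescence read after 1 h at room temperature.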
nsP2 cell sec – inhibits CHIKV nsP2 protease in cells; actives 10% (n = 450); cell-based CHIKV nsP2 protease reporter assay; Potency, µM (doses to about 51.1 µM), usual class: inhibitors; AID 1964100; shares compounds with nsP2pro primary; note: nearly all actives have a fitted effect of over 70% in size
CHIKV NSP2 FL – selectivity test for CHIKV nsP2 protease inhibitors: full-length NSP2; shares compounds with nsP2pro primary; Full-length CHIKV NSP2 protease enzymatic counterscreen; Potency, µM (titrated, usually from 50.7 µM), most hits filed as inhibitors; actives 39% (n = 410); AID 1964101; note: nearly all actives have a fitted effect of over 65% in size
Furin counterscr – selectivity counter-screen for CHIKV nsP2 protease inhibitors: human furin. shares compounds with nsP2pro primary. Recombinant human furin enzymatic counterscreen, fluorogenic substrate. Potency, µM (titrated, usually from 50.6 µM), usual class: inhibitors. actives 6% (n = 410). AID 1964102
nsP2 NS23 pep – blocks CHIKV nsP2 protease cleavage of endogenous NS2/3 peptide | Purified CHIKV nsP2 protease, endogenous NS2/3 peptide cleavage | actives 34% (n = 410) | Potency, µM (series often up to 51 µM), most hits filed as inhibitors | AID 1964103 | shares compounds with nsP2pro primary; note: nearly all actives have a fitted effect of over 55% in size
Papain counter – selectivity counter-screen for CHIKV nsP2 protease inhibitors: papain; shares compounds with nsP2pro primary; purified papain protease activity, enzymatic inhibition; Potency, µM (series often up to 51 µM), most hits filed as inhibitors; actives 5% (n = 410); AID 1964104
Target sequence (P00784 whole entry, looked up): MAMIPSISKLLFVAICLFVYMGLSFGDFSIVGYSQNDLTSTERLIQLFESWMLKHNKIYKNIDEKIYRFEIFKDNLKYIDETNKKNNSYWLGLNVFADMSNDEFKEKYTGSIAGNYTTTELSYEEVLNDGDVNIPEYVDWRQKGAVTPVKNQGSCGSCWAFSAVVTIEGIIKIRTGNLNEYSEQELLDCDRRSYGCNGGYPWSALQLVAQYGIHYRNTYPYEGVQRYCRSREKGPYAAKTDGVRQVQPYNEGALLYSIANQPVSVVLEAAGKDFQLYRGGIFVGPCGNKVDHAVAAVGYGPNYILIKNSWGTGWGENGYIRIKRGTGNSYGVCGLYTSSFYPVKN
nsP2pro confirm – CHIKV nsP2 protease inhibition, confirmatory qHTS; AID 1964105; CHIKV nsP2 protease enzymatic activity, qHTS; actives 43% (n = 410); shares compounds with nsP2pro primary; Potency, µM (doses to about 25.5 µM), usual class: inhibitors; note: nearly all actives have a fitted effect of over 75% in size
HCV NS3 4A cs – HCV NS3/4A protease inhibition, counterscreen; shares compounds with nsP2pro primary; HCV NS3/4A protease biochemical counterscreen; Potency, µM (titrated, usually from 50.9 µM), usual class: inhibitors; actives 20% (n = 410); AID 1964106; note: nearly all actives have a fitted effect of over 55% in size
Each line names hits and unclear results; the compound was inactive in the other large screens (follow-up assays come after a bar, where shown). Shown is part of a subset that was picked to be rich in hits. Calls come from the whole dose curve.

CCCN1C[C@H](C)[C@@H](O)[C@](C)(O)[C@@H](CC)OC(=O)[C@H](C)[C@@H](O[C@H]2C[C@@](C)(OC)[C@@H](O)[C@H](C)O2)C(C)[C@@H](O[C@@H]2O[C@H](C)C[C@H](N(C)C)[C@H]2O)[C@](C)(O)C[C@H]1C (stereo partly specified)	none
CN1C(=O)c2ccccc2-n2c(nc3ccccc3c2=O)[C@@]12O[C@H]2c1ccccc1	none
COc1ccc(-c2oc3c(CC=C(C)C)c(OC4OC(CO)C(O)C(O)C4O)cc(O)c3c(=O)c2OC2OC(C)C(O)C(O)C2O)cc1 (stereo unspecified)	none
Cc1cc(C)nc(NC(=S)N2CCN(C3=Nc4ccccc4Oc4ccccc43)CC2)c1	none
COc1cc(/C=C/C(=O)O)ccc1O	none
Oc1ccc(C(O)CNCCCCCCNCC(O)c2ccc(O)c(O)c2)cc1O (stereo unspecified)	nsP2pro primary inconclusive | nsP2 cell sec inactive | CHIKV NSP2 FL inconclusive | Furin counterscr 25.9µM | nsP2 NS23 pep inactive | Papain counter inactive | nsP2pro confirm inactive | HCV NS3 4A cs inactive
O=C(NC1CCCCC1)N1Cc2[nH]cnc2C[C@H]1c1nc(-c2ccccc2)no1	none
CC(=O)OC1C(O)CC(O[C@@H]2O[C@H](CO)[C@@H](O)[C@H](O)[C@H]2O)C2CCC3C(=O)OC(c4ccoc4)CC3(C)C21 (stereo partly specified)	nsP2pro primary inconclusive | nsP2 cell sec inactive | CHIKV NSP2 FL inactive | Furin counterscr inactive | nsP2 NS23 pep inactive | Papain counter inactive | nsP2pro confirm inactive | HCV NS3 4A cs inactive
COc1ccc2c(C(=O)c3ccc(Cl)cc3)c(C)n(CC(=O)O)c2c1	none
O=c1ncn(Cc2ccccc2)c2ccc(-c3cccnc3)nc12	none
COc1cccc(-n2nc(C(=O)O)cc2-c2ccc(C3CCCCC3)c(Cl)c2)c1	none
CC(=O)OC1(C)CC(O)C2(O)C=COC(OC3OC(CO)C(O)C(O)C3O)C12 (stereo unspecified)	none
O=C(O)C(Cl)Cl	none
Cn1cc(C(=O)NCc2nnc3n2C(C(=O)NC2CC2)CC3)cn1 (stereo unspecified)	none
CC(C)(C)Nc1nc2cc(Cl)c(Cl)cc2nc1S(C)(=O)=O	none
CC(C)NS(=O)(=O)c1ccc2c(c1)nc(-c1cc(C(C)(C)C)[nH]n1)n2C(C)C	none
CCn1cc(CN2CC(Oc3ccc(-c4noc(-c5cccnc5)n4)cc3)C2)cn1	none
Cc1cccc2c3c(ccc12)C1=C(C(=O)C3=O)[C@@H](C)CO1	nsP2pro primary inconclusive | nsP2 cell sec inactive | CHIKV NSP2 FL 10.3µM | Furin counterscr inactive | nsP2 NS23 pep inconclusive | Papain counter inconclusive | nsP2pro confirm 10µM | HCV NS3 4A cs inactive
CCOc1ccc(CCNC(=O)c2ccccn2)cc1OCC	none
CC(=O)O[C@@H]1CC2C(C)(C)C(=O)C=C[C@]2(C)C2CC[C@@]3(C)[C@H](c4ccoc4)OC(=O)[C@H]4O[C@]43[C@@]21C (stereo partly specified)	nsP2pro primary inconclusive | nsP2 cell sec inactive | CHIKV NSP2 FL inconclusive | Furin counterscr inactive | nsP2 NS23 pep inactive | Papain counter inconclusive | nsP2pro confirm inconclusive | HCV NS3 4A cs inactive
Cc1nccn1CCC(NC(=O)c1cn(CCN)nn1)c1ccccc1 (stereo unspecified)	none
O=C(O)CCc1nc(C2CCOCC2)n[nH]1	none
Cc1ccccc1C1=CCN(C)CC1	none
O=C(O)[C@@H](O)[C@H](O)[C@H](O)[C@@H](O)C(=O)O	none
CC(C)(C)OC(=O)N1CCN(c2ccc(NCc3ccc(-c4cc(C(F)(F)F)cc(C(F)(F)F)c4)o3)cc2)CC1	none
Cc1ccc(-c2cc(C(=O)Nc3ccc(S(=O)(=O)NCc4nccs4)cc3)c3ccccc3n2)cc1C	none
COc1ccc(NC(=O)c2ccc3nc(CCc4ccccc4)oc3c2)cc1	none
O=C(O)c1ccc(-n2cccc2/C=C2\SC(=O)N(Cc3ccc(Br)cc3)C2=O)cc1	none
C[C@@H]1COCCN1c1cc(C2(S(C)(=N)=O)CC2)nc(-c2ccnc3[nH]ccc23)n1 (stereo partly specified)	none
CCCCN1C[C@H](O)[C@@H](O)[C@H](O)[C@H]1CO	none
O=C(O)CSc1cc(NS(=O)(=O)c2ccc(Br)cc2)c2ccccc2c1O	nsP2pro primary 1µM | nsP2 cell sec inconclusive | CHIKV NSP2 FL 4.1µM | Furin counterscr inactive | nsP2 NS23 pep 1.8µM | Papain counter 18µM | nsP2pro confirm 0.8µM | HCV NS3 4A cs inconclusive
CCc1ccc(-c2cc3n(n2)CCCN(C(=O)CCc2cc(Cl)no2)C3)cc1	none
Cn1nnnc1Sc1ncnc2scc(-c3cccc(N)c3)c12	nsP2pro primary 1.78µM | nsP2 cell sec 20.6µM | CHIKV NSP2 FL inactive | Furin counterscr inactive | nsP2 NS23 pep inactive | Papain counter inactive | nsP2pro confirm inactive | HCV NS3 4A cs inactive
C=C1C(=O)OC2CC(C)=C(C(C)CCCO)C(O)C12 (stereo unspecified)	none
C=C1C(=O)O[C@H]2C3=C(C)CCC[C@]3(C)C(=O)C[C@@H]12	nsP2pro primary inconclusive | nsP2 cell sec inconclusive | CHIKV NSP2 FL inconclusive | Furin counterscr inactive | nsP2 NS23 pep inconclusive | Papain counter inconclusive | nsP2pro confirm inconclusive | HCV NS3 4A cs inactive
O=C([C@H](Cc1ccc(O[S+](=O)([O-])c2cccnc2)cc1)N[S+](=O)([O-])c1cccc2cnccc12)N1CCN(c2ccccc2)CC1	none
O=C(Nc1cccc(F)c1)N1Cc2[nH]cnc2C[C@H]1c1nc(-c2ccncc2)no1	none
Cc1oc2c(cc(NS(=O)(=O)c3ccc(C(C)C)cc3)c3ccccc32)c1C(=O)OCc1ccccc1	none
CNC1CCN(C(Cc2cccc(-c3ccncc3)c2)C(=O)c2sc3c(F)ccc(F)c3c2Cl)CC1 (stereo unspecified)	none (no result: nsP2pro primary) | nsP2 cell sec inconclusive | CHIKV NSP2 FL inconclusive | Furin counterscr inactive | nsP2 NS23 pep inactive | Papain counter inactive | nsP2pro confirm inactive | HCV NS3 4A cs inactive
Cc1ccc(OCCn2c(CCNC(=O)c3cc(N)ccc3N)nc3ccccc32)cc1	none
O=C(NCCCN1CCc2ccccc2C1)C1CCCCC(=O)N1Cc1ccccc1 (stereo unspecified)	none
CC(=O)Nc1sc2c(c1-c1ccc(N3CCN(C(C)=O)CC3)nc1)CCNC2	none
